We go through 10 compounds from PubChem BioAssay (NCI).

Compounds without any hit were thinned out: in the full panel of roughly 79,000, 15% have a hit. Unmarked numbers belong to inactive results. Active and inactive are the calls of the source. Cut-off read from the data, not from the text of the source: active = growth inhibition above about 70%; inactive = the rest.

Experiment [1] is described as follows: NCI Yeast Anticancer Drug Screen. Data for the rad50 strain (AID 155).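 Note: 0% = growth of vehicle-only cultures of the same strain.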 As to conditions: S. cerevisiae rad50 strain growth inhibition, active compounds read high. The method in brief:
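Yeast carrying a defined DNA repair defect were exposed to test compounds, and growth was compared with vehicle-treated controls to give percent inhibition.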

A short description of experiment [2]: NCI Yeast Anticancer Drug Screen. Data for the mec2-1 strain (AID 157). As to conditions: S. cerevisiae mec2-1 strain, active compounds read high. The essentials:
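Test agents were screened against the mec2-1 yeast strain, with defined DNA repair or cell cycle alteration. Growth was scored as inhibition against vehicle-only controls.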

Experiment [3] can be described thus: NCI Yeast Anticancer Drug Screen. Data for the sgs1 mgt1 strain (AID 161).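 Note: 0% = growth of cultures given vehicle only.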 As to conditions: S. cerevisiae sgs1 mgt1 strain, active compounds read high. The method in brief: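 Inhibition of yeast growth, normalised to vehicle-treated controls, is reported for a strain bearing genetic alterations in DNA damage repair.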
Experiment [4] in a line: NCI Yeast Anticancer Drug Screen. Data for the cln2 rad14 strain (AID 165).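 Note: 0% = growth equal to vehicle treated cultures.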 To be noted: S. cerevisiae cln2 rad14 strain, active compounds read high. The essentials:
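Growth of compound-exposed yeast (cln2 rad14 genotype) measured and expressed as inhibition relative to vehicle.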

Experiment [5] in a line: NCI Yeast Anticancer Drug Screen. Data for the bub3 strain (AID 167). To be noted: S. cerevisiae bub3 mutant strain, active compounds read high. The method in brief:
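Compounds were applied to a genetically altered yeast strain carrying a cell-cycle control defect. Growth inhibition was scored against vehicle-treated controls.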

Experiment [6] in a line: NCI Yeast Anticancer Drug Screen. Data for the mlh1 rad18 strain (AID 175). To be noted: S. cerevisiae mlh1 rad18 strain growth inhibition, active compounds read high. The method in brief: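 In this whole-cell yeast screen, a strain with altered DNA damage repair is challenged with compound, and its growth is measured against matched vehicle-treated controls.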
Setting [7] is: at 5.0 µM (retest, dose inferred, filed as 0.5).
[8] abbreviates: at 50.0 µM (retest, dose inferred, filed as 5.0).

As to `S=P(Nc1ccc(Cl)cc1)(Nc1ccc(Cl)cc1)c1ccccc1`, the growth inhibition in experiment [1] (setting [7]) is 45%; in experiment [1] (setting [8]), 90% (active); in experiment [1] (at 50.0 µM), 97.8% (active); in experiment [2] (setting [7]), 20%; in experiment [2] (setting [8]) it was 33%; in experiment [2] (at 50.0 µM), 99.2% (active). Further, the growth inhibition in experiment [3] (setting [7]) is 18%; in experiment [3] (setting [8]) it was 65%; in experiment [3] (at 50.0 µM), 97.1% (active); in experiment [4] (setting [7]) it was 37%; in experiment [4] (setting [8]), 89% (active); in experiment [4] (at 50.0 µM) it was 95.6% (active). Moreover, the growth inhibition in experiment [5] (setting [7]) is 38%; in experiment [5] (setting [8]), 86% (active); in experiment [5] (at 50.0 µM), 99.1% (active); in experiment [6] (setting [7]), 53%; in experiment [6] (setting [8]) it was 95% (active); in experiment [6] (at 50.0 µM), 99% (active).

With `S=C=NCCc1ccccc1`, the growth inhibition in experiment [1] (setting [7]) is -12%; in experiment [1] (setting [8]), 21%; in experiment [1] (at 50.0 µM), 72% (active); in experiment [2] (setting [7]) it was -13%; in experiment [2] (setting [8]) it was 18%; in experiment [2] (at 50.0 µM), 48.4%. Moreover, the growth inhibition is -5% in experiment [3] (setting [7]); -8% in experiment [3] (setting [8]); 42.5% in experiment [3] (at 50.0 µM); 2% in experiment [4] (setting [7]); 8% in experiment [4] (setting [8]); 28.1% in experiment [4] (at 50.0 µM). Also, the growth inhibition is 5% in experiment [5] (setting [7]); 20% in experiment [5] (setting [8]); 43.8% in experiment [5] (at 50.0 µM); -20% in experiment [6] (setting [7]); 15% in experiment [6] (setting [8]); 61.6% in experiment [6] (at 50.0 µM).

As to `O=C(O)C(F)(F)C(F)(F)C(=O)O`, the growth inhibition is 8% in experiment [1] (setting [7]); -3% in experiment [1] (setting [8]); 0.35% in experiment [1] (at 50.0 µM); 3% in experiment [2] (setting [7]); 0% in experiment [2] (setting [8]); -1.4% in experiment [2] (at 50.0 µM). The growth inhibition in experiment [3] (setting [7]) is -5%; in experiment [3] (setting [8]) it was -2%; in experiment [3] (at 50.0 µM) it was 4.8%; in experiment [4] (setting [7]) it was 6%; in experiment [4] (setting [8]) it was 1%; in experiment [4] (at 50.0 µM), -16.1%. For the same compound, the growth inhibition was 5% in experiment [5] (setting [7]); 26% in experiment [5] (setting [8]); -3.15% in experiment [5] (at 50.0 µM); 5% in experiment [6] (setting [7]); -2% in experiment [6] (setting [8]); 5.25% in experiment [6] (at 50.0 µM).

With `CCC1CN1P(=O)(Oc1ccccc1)N1CC1CC` (centres undefined), the growth inhibition in experiment [1] (setting [7]) was -2%; in experiment [1] (setting [8]), 15%; in experiment [1] (at 50.0 µM), -5.7%; in experiment [2] (setting [7]), -1%; in experiment [2] (setting [8]), -42%; in experiment [2] (at 50.0 µM), -17.2%. Also, the growth inhibition was -1% in experiment [3] (setting [7]); 2% in experiment [3] (setting [8]); -14.8% in experiment [3] (at 50.0 µM); -11% in experiment [4] (setting [7]); -7% in experiment [4] (setting [8]); -16.4% in experiment [4] (at 50.0 µM). Also, the growth inhibition in experiment [5] (setting [7]) is 7%; in experiment [5] (setting [8]), 52%; in experiment [5] (at 50.0 µM), 57.5%; in experiment [6] (setting [7]), -2%; in experiment [6] (setting [8]), 6%; in experiment [6] (at 50.0 µM), -20%.

As for `CCCCCc1cc(/C=C2/N=C(c3ccc[nH]3)C=C2OC)[nH]c1C`, the growth inhibition in experiment [1] (setting [7]) was 47%; in experiment [1] (setting [8]), 77% (active); in experiment [1] (at 50.0 µM) it was 83.9% (active); in experiment [2] (setting [7]) it was 49%; in experiment [2] (setting [8]) it was 81% (active); in experiment [2] (at 50.0 µM), 85.5% (active). For the same compound, the growth inhibition in experiment [3] (setting [7]) was 75% (active); in experiment [3] (setting [8]) it was 86% (active); in experiment [3] (at 50.0 µM), 86.8% (active); in experiment [4] (setting [7]), 46%; in experiment [4] (setting [8]) it was 81% (active); in experiment [4] (at 50.0 µM), 84.3% (active). In addition, the growth inhibition in experiment [5] (setting [7]) is 80% (active); in experiment [5] (setting [8]), 79% (active); in experiment [5] (at 50.0 µM) it was 83.8% (active); in experiment [6] (setting [7]), 71% (active); in experiment [6] (setting [8]), 77% (active); in experiment [6] (at 50.0 µM), 84% (active).

For `OC1CCCC2CCCNC12` (centres undefined), the growth inhibition in experiment [1] (setting [7]) was 84% (active); in experiment [1] (setting [8]) it was 97% (active); in experiment [1] (at 50.0 µM) it was 86.4% (active); in experiment [2] (setting [7]) it was 79% (active); in experiment [2] (setting [8]), 98% (active); in experiment [2] (at 50.0 µM), 90% (active). For the same compound, the growth inhibition is 97% (active) in experiment [3] (setting [7]); 98% (active) in experiment [3] (setting [8]); 90% (active) in experiment [3] (at 50.0 µM); 81% (active) in experiment [4] (setting [7]); 98% (active) in experiment [4] (setting [8]); 86.3% (active) in experiment [4] (at 50.0 µM). For the same compound, the growth inhibition in experiment [5] (setting [7]) was 96% (active); in experiment [5] (setting [8]), 98% (active); in experiment [5] (at 50.0 µM) it was 91.8% (active); in experiment [6] (setting [7]), 73% (active); in experiment [6] (setting [8]), 97% (active); in experiment [6] (at 50.0 µM), 91.2% (active).

`CC(C)(C)[Si](OC(=O)N(CCCl)CCCl)(c1ccccc1)c1ccccc1`: the growth inhibition in experiment [1] (setting [7]) is 22%; in experiment [1] (setting [8]), 82% (active); in experiment [1] (at 50.0 µM) it was 67.2%; in experiment [2] (setting [7]), 10%; in experiment [2] (setting [8]), 76% (active); in experiment [2] (at 50.0 µM) it was 20.8%. The growth inhibition in experiment [3] (setting [7]) is 13%; in experiment [3] (setting [8]) it was 82% (active); in experiment [3] (at 50.0 µM) it was 79.5% (active); in experiment [4] (setting [7]), 19%; in experiment [4] (setting [8]), 83% (active); in experiment [4] (at 50.0 µM) it was 68.4%. The growth inhibition was -2% in experiment [5] (setting [7]); 93% (active) in experiment [5] (setting [8]); 68.6% in experiment [5] (at 50.0 µM); 15% in experiment [6] (setting [7]); 85% (active) in experiment [6] (setting [8]); 90.3% (active) in experiment [6] (at 50.0 µM).

With `CC12CCC3C(CC=C4CC(SC(=N)N)CCC43C)C1CCC2=O` (centres undefined), the growth inhibition is 0% in experiment [1] (setting [7]); 33% in experiment [1] (setting [8]); 67.3% in experiment [1] (at 50.0 µM); 5% in experiment [2] (setting [7]); 51% in experiment [2] (setting [8]); 48.3% in experiment [2] (at 50.0 µM). Besides, the growth inhibition in experiment [3] (setting [7]) was 21%; in experiment [3] (setting [8]), 72% (active); in experiment [3] (at 50.0 µM), 75.5% (active); in experiment [4] (setting [7]), 9%; in experiment [4] (setting [8]) it was 19%; in experiment [4] (at 50.0 µM) it was 59.7%. In addition, the growth inhibition in experiment [6] (setting [7]) was 8%; in experiment [6] (setting [8]), 31%; in experiment [6] (at 50.0 µM), 59.6%.

Regarding `COC1OCCC[CH]1[Hg][Cl]` (centres undefined), the growth inhibition in experiment [1] (setting [7]) was 98% (active); in experiment [1] (setting [8]) it was 99% (active); in experiment [1] (at 50.0 µM) it was 99.2% (active); in experiment [2] (setting [7]), 100% (active); in experiment [2] (setting [8]), 99% (active); in experiment [2] (at 50.0 µM), 99.3% (active). Moreover, the growth inhibition in experiment [3] (setting [7]) was 99% (active); in experiment [3] (setting [8]) it was 99% (active); in experiment [3] (at 50.0 µM), 99.5% (active); in experiment [4] (setting [7]), 99% (active); in experiment [4] (setting [8]), 99% (active); in experiment [4] (at 50.0 µM) it was 99.3% (active). In addition, the growth inhibition was 99% (active) in experiment [5] (setting [7]); 99% (active) in experiment [5] (setting [8]); 99.5% (active) in experiment [5] (at 50.0 µM); 99% (active) in experiment [6] (setting [7]); 99% (active) in experiment [6] (setting [8]); 99.2% (active) in experiment [6] (at 50.0 µM).

In the case of `[pH]1p2[pH]p3p1p3[pH]2.c1cc[c]([Ge]([c]2ccccc2)[c]2ccccc2)cc1.c1cc[c]([Ge]([c]2ccccc2)[c]2ccccc2)cc1.c1cc[c]([Ge]([c]2ccccc2)[c]2ccccc2)cc1`, the growth inhibition in experiment [1] (setting [7]) is 10%; in experiment [1] (setting [8]) it was 82% (active); in experiment [1] (at 50.0 µM), 2.35%; in experiment [2] (setting [7]) it was 20%; in experiment [2] (setting [8]) it was 74% (active); in experiment [2] (at 50.0 µM), 59.3%. For the same compound, the growth inhibition in experiment [3] (setting [7]) is 18%; in experiment [3] (setting [8]) it was 78% (active); in experiment [3] (at 50.0 µM) it was 4.75%; in experiment [4] (setting [7]), 8%; in experiment [4] (setting [8]) it was 44%; in experiment [4] (at 50.0 µM), 37.8%. Moreover, the growth inhibition in experiment [6] (setting [7]) was 19%; in experiment [6] (setting [8]), 71% (active); in experiment [6] (at 50.0 µM), 18.4%.
